40 compounds from PubChem BioAssay (NCATS) can be followed below.

Records with an inconclusive call do not appear. A number with no mark means an inactive call. Active and inactive are the calls of the source. Calls follow the shape of the dose curve; as a rule, active = well fitted cell-killing curve with a large enough effect; inconclusive = small, poorly fitted or top-dose-only effect; inactive = no such curve, though single readings can be large or run the other way.
% is scaled to controls: 0 for no effect and ±100 for the full control effect; potency is read from the fitted curve at half-maximal effect.

The nature of this experiment: qHTS of pediatric cancer cell lines to identify multiple opportunities for drug repurposing: Primary screen for MG 63 (6-TG R) cells (AID 1347105). Also: nearly all actives have a fitted effect of over 50% in size. The conditions noted are these: MG 63 (6-TG R) viability, CellTiter-Glo, 48 h; series mostly up to 46 µM; activity change, negative = cytotoxic: at the top concentration. The source says: Drug repurposing or repositioning has been offered as a strategy for drug development in oncology programs. This approach has special potential for childhood cancers and other rare or orphan diseases, where the expected return on new drug development has been a disincentive to pharmaceuticals. […] In this project we exploit the poly-pharmacology of drugs to discover new indications via phenotypic screening of a panel of 19 well-characterized cell lines derived from solid tumors seen in children and adolescents. The goal is to identify approved drugs with previously unrecognized anticancer properties that has the potential to reveal new mechanisms and biological processes involved in carcinogenesis or drug resistance. We employed a titration-based paradigm (quantitative high-throughput screening or qHTS), where all compounds were tested at multiple concentrations for their effect on cell viability. Concentration-response curves (CRCs) were derived directly from the primary screen, and both potency and efficacy values were used to identify compounds with robust bioactivity profiles. We screened the NIH Chemical Genomics Center (NCGC) Pharmaceutical Collection (NPC) and Mechanism Interrogation Plate (MIPE) small molecule collections of approved and investigational compounds against these cell lines; and measured metabolically active cells after 48 hours of compound treatment as a proxy for cell viability. […] Assay Submitter: Nathalia J. Martinez, National Center for Advancing Translational Sciences, National Institutes of Health, Rockville, MD, USA; email: natalia.martinez@nih.gov Shen, M et al. Quantitative high-throughput phenotypic screening of pediatric cancer cell lines identifies multiple opportunities for drug repurposing. Oncotarget 2017 Dec 19;9(4):4758-4772. PMID 29435139.
The cells were obtained from University of North Carolina (UNC), Pediatric Preclinical Testing Program (PPT), and Coriell Institute (CI). qHTS cell viability assay: Cells were assayed in growth media at a density of 500-1,000 cells/well. Five microliters of cells were dispensed into 1,536-well, white, solid-bottom, TC-treated plates (Greiner Bio One) using a multidrop dispenser and incubated at 37 degrees C, 5% CO2, under a humidified atmosphere for 5 hours. Twenty-three nanoliters of compounds and controls (neutral control DMSO or positive control bortezomib at final concentration of 2.3 µM) were subsequently transferred by Kalypsys pintool. For primary screens, the MIPE collection was tested at 11-point dilutions (final concentrations range from 0.78 nM to 46 µM) and the NPC collection at 8-point dilutions (final concentrations range from 0.59 nM to 46 µM). Compounds tested in follow-up screens were assayed at 11-point dilutions. Cells were incubated for 48 hours, followed by addition of 3 µL of CellTiter-Glo (Promega). After a 15 min incubation at room temperature, samples were analyzed for luminescence intensity using a ViewLux High-throughput CCD imager equipped with clear filters.
(In general: Quantitative high-throughput screening tests each substance at several concentrations.)
For the compound `C1=C2CCCN[C@H]2[C@@H]2C[C@H]1[C@@H]1CCCCN1C2`, the “activity change, negative = cytotoxic” value was -5.18%. In the case of `CSCC[C@@H](NC(=O)[C@@H](Cc1ccccc1)NC(=O)CNC(=O)CNC(=O)[C@@H](N)Cc1ccc(O)cc1)C(=O)O`, the “activity change, negative = cytotoxic” value was 12.4%. As to `CC(=O)OCC1=C(C(=O)O)N2C(=O)[C@@H](N)[C@@H]2SC1`, the “activity change, negative = cytotoxic” value is 1.75%. Consider `Cc1c(C(=O)c2cccc3ccccc23)c2cccc3c2n1[C@H](CN1CCOCC1)CO3`, for which the Potency was 23500 nM (active). `Cc1nc(-c2ccc(-c3ccc(C(=O)N4CCc5cc6c(cc54)C4(CCN(C)CC4)CO6)cc3)c(C)c2)no1`: the “activity change, negative = cytotoxic” value was 20.2%. `CCN1C[C@]2(OC(=O)c3ccccc3NC(C)=O)CC[C@H](OC)[C@@]34[C@H]5CC6[C@@H](OC)C[C@](O)(C(C[C@@H]23)[C@@H]14)[C@@]5(O)[C@@H]6OC`: the “activity change, negative = cytotoxic” value is -0.33%. Regarding `C[C@]12CCC(=O)C(O)=C1CC[C@@H]1[C@H]3CCC(=O)[C@@]3(C)CC[C@@H]12`, the “activity change, negative = cytotoxic” value is -20.1%.

On to `O=[N+]([O-])c1cc([N+](=O)[O-])c2ccccc2c1`, for which the “activity change, negative = cytotoxic” value is 63.8% [at 92.7 µM]. Same read-out and setting: as for `CCOC(=O)Nc1ccc(NCc2ccc(F)cc2)cc1N`, the figure is -1.91%. In the case of `c1ccc2c(CN3CCNCC3)cccc2c1`, the “activity change, negative = cytotoxic” value was -14.3%. Turning to `CC1(N2CCC(n3c([C@@H]4CCCNC4)nc4ccccc43)CC2)CCCCCCC1`, the “activity change, negative = cytotoxic” value is -74.8%. `Cc1ccccc1-n1c(Cn2cnc3c(N)ncnc32)nc2cccc(C)c2c1=O`: the Potency is 148 nM (active). Regarding `Cc1[nH]nc2ccc(-c3cncc(OC[C@@H](N)Cc4c[nH]c5ccccc45)c3)cc12`, the Potency was 2350 nM (active). As to `COC(=O)c1cncn1C(C)c1ccccc1` (stereo not given), the “activity change, negative = cytotoxic” value was -32%. In the case of `CCCCC(CC)COC(=O)c1ccccc1C(=O)OCC(CC)CCCC` (stereo not given), the “activity change, negative = cytotoxic” value was -20% [at 92.7 µM]. As to `C[C@]12COC(=O)C[C@@H]1CC[C@@H]1[C@H]2CC[C@@]2(C)[C@H]1CC[C@]2(C)O`, the “activity change, negative = cytotoxic” value was -22.3%.

`C[C@](O)(COc1ccc(C#N)cc1)C(=O)Nc1ccc(C#N)c(C(F)(F)F)c1`: the “activity change, negative = cytotoxic” value is -21.9%.

For `COc1ccc2c(c1)[C@]13CCCCC1C(C2)N(C)CC3` (stereo not given in full), the “activity change, negative = cytotoxic” value was -24.8%. As to `CC[C@@H]1[C@@H](C)O[C@@](O)([C@@H](C)[C@H](O)[C@H](C)[C@H]2OC(=O)C=CC=C[C@@H](C)[C@@H]([C@@H](C)[C@@H](O)[C@H](C)[C@@]3(O)C[C@H](O[C@H]4C[C@H](O)[C@H](O)[C@H](C)O4)[C@H](CC)[C@@H](C)O3)OC(=O)C=CC=C[C@@H]2C)C[C@H]1O[C@H]1C[C@H](O)[C@H](O)[C@H](C)O1`, the Potency is 590 nM (active). `O=C(O)CNC(=O)c1c(O)c2ccccc2n(Cc2ccccc2)c1=O`: the “activity change, negative = cytotoxic” value was -25.2%. With `Oc1ccc2c3c1O[C@H]1[C@@H](O)C=C[C@H]4[C@@H](C2)NCC[C@@]341`, the “activity change, negative = cytotoxic” value was -13.9% [at 92.7 µM].

For `COc1cccc2c1[C@]13CCN(CC4CC4)[C@H](C2)[C@]1(OC)CCC(=O)C3`, the “activity change, negative = cytotoxic” value was 10.3%. Take `CCCCCCCCCC(CC)c1ccc(S(=O)(=O)O)cc1` (stereo not given): the “activity change, negative = cytotoxic” value was 18.2% [at 92.7 µM].

As for `COc1ccc(CC2NCCc3cc(OC)c(OC)cc32)cc1OC` (stereo not given), the “activity change, negative = cytotoxic” value is -7.72%. Same read-out and setting: as for `Nc1ccc([N+](=O)[O-])cc1`, the figure is -11.7% [at 92.7 µM]. Consider `CC(C)(O)C=CC(=O)[C@](C)(O)[C@H]1[C@H](O)C[C@]2(C)[C@@H]3CC=C4[C@@H](C=C(O)C(=O)C4(C)C)[C@]3(C)C(=O)C[C@@]12C`, for which the Potency is 29.6 nM (active). Turning to `CCN1CCN(C(=O)Cc2ccc(Nc3ncc(F)c(Nc4ccc(C(=O)Nc5ccccc5Cl)cc4)n3)cc2)CC1`, the Potency was 9350 nM (active). For the compound `O=[N+]([O-])c1c2ccccc2cc2ccccc12`, the “activity change, negative = cytotoxic” value is -23% [at 92.7 µM]. Turning to `Nc1ccc(Cl)cc1N`, the “activity change, negative = cytotoxic” value is -19.8% [at 92.7 µM]. Consider `CC1=C(O)C(=O)C=C2C1=CC=C1[C@@]2(C)CC[C@@]2(C)[C@@H]3C[C@](C)(C(=O)O)CC[C@]3(C)CC[C@]12C`, for which the Potency is 935 nM (active). For `CN1[C@H]2CC(O)C[C@H]1[C@H]1O[C@H]12` (stereo not given in full), the Potency was 14800 nM (active). Take `CN[C@@H]1Cc2cccc3[nH]c(=O)n(c23)C1`: the “activity change, negative = cytotoxic” value was -12%. In the case of `O=[N+]([O-])c1ncc[nH]1`, the “activity change, negative = cytotoxic” value was 15.7%. In the case of `CC(C)Oc1cccc(NC(=O)c2ccccc2C(F)(F)F)c1`, the “activity change, negative = cytotoxic” value was -19.1% [at 92.7 µM].

For `O=S(=O)(O)C(F)(F)C(F)(F)C(F)(F)C(F)(F)F`, the “activity change, negative = cytotoxic” value is -11.4% [at 92.7 µM].

Regarding `CC[C@@]1(O)C(=O)OCc2c1cc1n(c2=O)Cc2cc3ccccc3nc2-1`, the Potency was 59 nM (active).

`c1cc2c(cc1[C@H]1OC[C@H]3[C@H]1CO[C@H]3c1ccc3c(c1)OCO3)OCO2`: the “activity change, negative = cytotoxic” value is 12.9%.

In the case of `CCOP(=O)(NC(C)C)Oc1ccc(SC)c(C)c1` (stereo not given), the “activity change, negative = cytotoxic” value was -14.8% [at 92.7 µM]. As for `COCC1(CO)C(=O)C2CCN1CC2` (stereo not given), the Potency was 18700 nM (active).

With `Cc1c(N)nc([C@H](CC(N)=O)NC[C@@H](N)C(N)=O)nc1C(=O)N[C@H](C(=O)N[C@@H](C)[C@H](O)[C@@H](C)C(=O)N[C@@H](C(=O)NCCc1nc(-c2nc(C(=O)NCCC[S+](C)C)cs2)cs1)[C@@H](C)O)C(O[C@H]1O[C@H](CO)[C@H](O)[C@@H](O)[C@@H]1O[C@H]1O[C@H](CO)[C@@H](O)[C@H](OC(N)=O)[C@H]1O)c1cnc[nH]1` (stereo not given in full), the Potency is 590 nM (active).
